Hits are enriched below; roughly 1.8% of the tested compounds scored in any of these assays.
p53ts 39C tox – cytotoxicity in p53ts cells at nonpermissive temperature. H1299-p53A138V viability at 39C, ATP luminescence, 24 h. hit rate 1.5% among 130,000. Potency, µM (top dose mostly 46.1 µM), inactives show top-dose activity change, negative = cell killing, hits mostly cytotoxic. AID 902; note: % is set by controls: 0 for no effect and ±100 for the full control effect; nearly all actives have a fitted effect of over 55% in size
p53ts 32C kill – p53ts cell cytotoxicity, permissive temperature; H1299-p53A138V at 32C, ATP luminescence viability, 24 h; Potency, µM (top dose mostly 46.1 µM), inactives show at the top dose activity change, negative = cytotoxicity, actives largely listed as cytotoxic; hit rate 0.93% among 130,000; AID 924;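 note: 0% = DMSO and -100% = full killing by reference compound; nearly all actives have a fitted effect of over 55% in size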
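Viability by ATPlite luminescence after 24 h compound treatment (up to 46 uM) at the permissive 32C. Cells are H1299 carrying p53 A138V. Scale runs from DMSO basal to 100 uM tamoxifen as full kill; AC50 from Hill fits.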
Imprint erasure – genomic imprint erasure induction; mouse ES Peg3-LacZ reporter, beta-gal luminescence, 40 h; Potency, µM (highest dose often 60.7 µM), inactives show top-dose activity change, positive = activation, most hits filed as activators; hit rate 0.02% among 110,000; AID 1948
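Readout: BetaGlo luminescence (5 min, room temp) for LacZ from the normally silent maternal Peg3 allele in female Peg3LacZ-Neo ES cells. Cells 300/well, 40 h, 37C, 5% CO2. Data normalized per plate to negative controls.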
IkB sig inh – IkB pathway inhibition in ABC-DLBCL cells; ABC-DLBCL IkBa-CBG/CBR dual luciferase ratio, 4 h; response scale: scaled: untreated 0%, proteasome inhibitor 100%; hit rate 0.04% among 110,000; Potency, µM (highest dose often 57.1 µM), for inactives: at the top dose IkBa stabilization activation; active = well fitted curve in the direction sought with a large enough effect in the signal ratio, not every such curve was filed as active; inconclusive = small, poorly fitted or top-dose-only effect, or a change in a side signal; the % refers to the signal ratio;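 note: the direction sought is a rising ratio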
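In this assay, an IκBα–CBG68 fusion accumulates when IKK-driven degradation is blocked; native CBR normalizes for cell number. OCI-Ly3 cells were treated 4 h with compound and doxycycline, then green and red light read after Chroma-Glo addition.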
* marks the source's active call; other numbers are inactive results; ? = inconclusive; nt = no result shown; [ ] = remark or other dose. Unless noted, calls come from the whole dose curve; as a rule, active = well fitted curve in the direction sought with a large enough effect; inconclusive = small, poorly fitted or top-dose-only effect, or another doubt; inactive = no such curve, though single readings can be large; an effect the other way counts as inactive or inconclusive. Potency is the fitted concentration of half-maximal effect.

SMILES	p53ts 39C tox	p53ts 32C kill	Imprint erasure	IkB sig inh
COc1cc(/C=N/NC(=O)c2cc(-c3ccccc3)n[nH]2)ccc1O	-10.1%	-8.0%	nt	nt
O=C(c1ccco1)N1CCN(C(=O)C(Cc2ccccc2)NS(=O)(=O)c2cccs2)CC1 (configuration not stated)	2.7%	6.0%	3.16µM*	3.2%
COc1ccc(NC(=O)CSc2nc3c(oc4ccccc43)c(=O)n2Cc2ccco2)cc1Cl	?	6.8%	-19.9%[10.9 µM]	?
CCCS(=O)(=O)N1CCC(N2CCN(Cc3ccc(C)cc3)C(=O)C2=O)CC1	-14.7%	3.1%	-4.4%[10.9 µM]	0.6%
CCc1ccc(CC)c(S(=O)(=O)Nc2ccc(C(=O)O)c(O)c2)c1	13.7%	4.0%	-9.6%	3.7%
COc1cccc(Cn2c(=O)c(-c3cccs3)nc3cnc(Nc4ccccc4)nc32)c1	-22.5%	-15.5%	nt	-1.4%[11.4 µM]
COc1ccc(OCC(=O)N2CCC(c3nc4ccccc4s3)CC2)cc1	8.1%	-6.6%	2.5%[10.9 µM]	?
COc1ccc(C2CC(c3cccs3)=Nc3ccccc3S2)cc1 (configuration not stated)	47.1%	25.1µM*	nt	nt
CN(C)c1ccc(NC(=O)CCCc2ccccc2)cc1	-1.7%	-9.9%	-8.5%	-3.8%
CC1(CCC#N)N=C(SCCC#N)N(c2ccccc2)C1=O (configuration not stated)	12.6%	2.6%	nt	12.9%
Cc1ccc(Cl)cc1-n1ncc2c(N3CCN(Cc4ccccc4)CC3)ncnc21	20µM*	15.8µM*	-14.8%[10.9 µM]	?
O=C(Nc1ccc(N2CCCC2)c(Cl)c1)c1ccco1	7.94µM*	10µM*	-29.0%	-2.9%
FC(F)(F)c1cccc(N2CCN(c3nc4ccccc4n4cnnc34)CC2)c1	15.8µM*	-1.9%	-7.6%[10.9 µM]	?
COC(=O)C(NC(=O)c1ccccc1)=C(C)C	-2.8%	-2.1%	1.8%	1.3%
COc1cc(-c2noc(CN3CCN(c4cccc(Cl)c4)CC3)n2)cc(OC)c1OC	-17.4%	4.2%	-19.5%[10.9 µM]	2.9%
Cc1nn(-c2ccccc2)c(Cl)c1C(=O)N1CCN(c2ncnc3c2cnn3-c2ccccc2)CC1	?	10µM*	-24.8%	?
CCCN1C=CC(=C2C(=O)c3ccccc3C2=O)C=C1	0.316µM*	0.199µM*	-95.8%	?
Cc1ccccc1CCNC(=O)c1ccc2c(c1)nc1n2CCOC1	6.31µM*	7.94µM*	-14.9%[10.9 µM]	-0.7%
CCN(c1ccccc1)S(=O)(=O)c1ccc(NC(=O)c2nc(S(C)(=O)=O)ncc2Cl)cc1	3.16µM*	?	-39.3%[10.9 µM]	-2.1%
CC(NS(=O)(=O)c1ccccc1)C(N)=O (configuration not stated)	11.5%	4.3%	-1.8%	1.3%
CCOC(=O)c1sc(Nc2nc3c(OC)cccc3s2)cc1C	-11.7%	?	nt	nt
Cc1cccc(CNc2ncncc2-c2ccc(C(=O)N(C)C)cc2)c1	5.0%	6.9%	-7.5%	1.5%[11.4 µM]
CCc1ccc(OCC(=O)Nc2ccc3c(c2)c2ccccc2n3CC)c(Br)c1	12.6µM*	-12.2%	-11.9%[10.9 µM]	-6.9%
COc1ccc(-c2[nH]nc3nc(-c4cc(OC)c(OC)c(OC)c4)cc(C(=O)O)c23)cc1	?	-17.2%	-13.2%[10.9 µM]	0.1%
CS(=O)(=O)c1ncc(Cl)c(C(=O)Nc2ccc(N3CCOCC3)cc2)n1	?	12.6µM*	-72.7%	?
SMILES	p53ts 39C tox	p53ts 32C kill	Imprint erasure	IkB sig inh
COc1cc(C(=O)Nc2ccc3oc(-c4ccccc4)nc3c2)cc(OC)c1OC	12.6µM*	?	-5.1%[10.9 µM]	?
Cc1cc(/C=C2/C(=O)NN(c3ccccc3)C2=O)c(C)n1-c1cccc(O)c1	12.6µM*	nt	nt	nt
COc1ccc2oc(-c3ccc(C)c(NC(=O)c4ccc(-c5ccccc5[N+](=O)[O-])o4)c3)nc2c1	10µM*	-19.8%	-9.4%[10.9 µM]	?
O=C(Nc1ccc2c(c1)nc1n2CCOC1)c1ccco1	?	7.94µM*	-30.4%	?
COc1cccc(-c2nnc(-c3ccc(C(F)(F)F)cc3)o2)c1	-7.0%	-3.4%	nt	nt
O=C(Nc1cccnc1)c1cc(-c2cccc(Cl)c2)on1	23.4%	5.9%	8.0%[10.9 µM]	?
COc1cc(C(=O)Oc2ccccc2N)cc(OC)c1OC	16.0%	5.1%	2.7%	?

Compound activity: PubChem, National Center for Advancing Translational Sciences (NCATS)
